Data on one compound can be found in PubChem BioAssay (NCATS).

A number with no mark means an inactive call. Inconclusive results are not listed. The source made the active and inactive calls. The call rests on the fitted dose curve; in most records, active means well fitted curve in the direction sought with a large enough effect; inconclusive means small, poorly fitted or top-dose-only effect, or another doubt; inactive means no such curve, though single readings can be large; an effect the other way counts as inactive or inconclusive.

Test [1] is described as follows: Cellular Toxicity (caspase-3) SK-N-SH (AID 661).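 Further: 0% = DMSO basal and 100% = 10 µM staurosporine.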 In a few lines: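 Human neuroblastoma SK-N-SH, 1500 cells/well, 5 hr pre-incubation, then compound 16 hr, 37 °C. Caspase-Glo 3/7 reagent, 1 hr RT, luminescence. Norm. to DMSO/10 uM staurosporine; Hill-fit AC50.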
The nature of test [2]: Cellular Toxicity (caspase-3) H-4-II-E (AID 663).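 Further: cells exposed to compound for 16 hr before readout.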 As to conditions: H-4-II-E rat hepatoma, scaled: DMSO 0%, 100 µM tamoxifen 100%; at 92.2 µM (top of the series). An outline of the steps:
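Luminescence from caspase-cleaved aminoluciferin substrate, read 20 min after reagent addition, reports caspase 3/7 activation in rat H-4-II-E cells after 16 hr compound exposure. Normalized to DMSO (basal) and 100 uM tamoxifen (100%); AC50 from Hill fits.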

A short description of test [3]: Cellular Toxicity (caspase-3) Hek293 (AID 664).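 Further: cells exposed to compound for 16 h at 37 °C before readout.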 To be noted: HEK293 caspase-3 activation, DMSO = 0%, 100 µM tamoxifen = 100%; at 92.2 µM (top of the series). An outline of the steps:
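Cells plated, 5 hr at 37 °C; compounds added; 16 hr at 37 °C; Caspase-Glo 3/7 reagent, 20 min RT; luminescence read. Activation expressed relative to DMSO and 100 uM tamoxifen, AC50 by Hill model.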

Test [4] in a line: Cellular Toxicity (caspase-3) N2a (AID 665).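 Further: compound exposure lasted 16 h at 37 °C before readout.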 In a few lines:
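N2a cells, 1500/well, 5 h settle at 37 °C; cpd 16 h, 37 °C; Caspase-Glo 3/7, 1 h RT; luminescence. Norm: DMSO = 0, 10 uM staurosporine = 100%. AC50, Hill fit.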

Test [5] can be described thus: Cellular Toxicity (caspase-3) NIH 3T3 (AID 666).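 Further: 0% = DMSO basal and 100% = 100 µM tamoxifen stimulation.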 In a few lines:
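Luminescence from aminoluciferin released by caspase-3/7 cleavage of a peptide substrate served as read-out. Mouse fibroblast NIH 3T3 cells were exposed to compounds over a concentration range for 16 hours, and AC50 values came from standard Hill modelling.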

Test [6] in a line: Cellular Toxicity (caspase-3) Renal Proximal Tubule (AID 667).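 Further: cells exposed to compound for 16 hours at 37 °C before detection; 0% = DMSO basal and 100% = 10 µM staurosporine.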 As to conditions: renal proximal tubule cells; at 91.7 µM (top of the series) unless noted. An outline of the steps:
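Caspase 3/7 activation measured by luminescent aminoluciferin release in primary rat proximal tubule cells after 16 hr compound exposure at 37 °C. AC50 from Hill-fitted concentration-response, scaled between DMSO and 10 uM staurosporine.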

Test [7] addresses Cytochrome P450 3A4 (Homo sapiens) (UniProt P08684). Description: qHTS Assay for Inhibitors and Substrates of Cytochrome P450 3A4 (AID 884). Further: on the % scale 0 is the no-effect control and ±100 the full control effect; nearly all actives have a fitted effect of over 50% in size. In a few lines: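 20 nM human CYP3A4 with 25 uM Luciferin-PPXE (at KM) in 200 mM KPO4, preincubated 10 min with compound; NADPH regeneration started a 60 min RT reaction. Luciferin detected by luminescence, normalized to 57 uM ketoconazole as full inhibition.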

Test [8] in a line: Cell Viability - LYMP2-001 (AID 921). Further: potency means the concentration at half of the fitted maximal effect; nearly all actives have a fitted effect of over 70% in size. An outline of the steps:
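Cellular ATP loss read by luciferase luminescence after 24 h compound exposure at 37 C in complete medium. LYMP2-001 lymphoblastoid cells, 2500/well; qHTS concentration-response data fitted with Hill equation for AC50.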

A short description of test [9]: MultiTox-Fluor Cytotoxicity Assay - LYMP1-001 - Live Cells (AID 947). Further: potency means the concentration at half of the fitted maximal effect.
The nature of test [10]: Cell Viability - LYMP1-002 - Assay at 16 hr (AID 948). Further: potency means the concentration at half of the fitted maximal effect. An outline of the steps: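 ATP luminescence (CellTiter-Glo) was measured after 16 hr compound exposure at 37 C of 2500 lymphoblastoid LYMP1-002 cells per well. Concentration-response curves were fitted with the Hill equation to give AC50.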
Test [11] can be described thus: MultiTox-Fluor Cytotoxicity Assay - LYMP1-002 - Dead Cells (AID 960). Further: potency means the concentration at half of the fitted maximal effect; nearly all actives have a fitted effect of over 60% in size. An outline of the steps:
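LYMP1-002 cells 2500/well; 5 hr 37 C pre-incubation; compound 16 hr 37 C; MultiTox-Fluor reagent 60 min RT; dead-cell fluor Ex/Em 485/520. Norm. to DMSO (0%) vs 15 uM tetraoctylammonium bromide (100%); Hill AC50.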

The nature of test [12]: MultiTox-Fluor Cytotoxicity Assay - LYMP1-003 - Dead Cells (AID 961). Further: potency means the concentration at half of the fitted maximal effect; nearly all actives have a fitted effect of over 70% in size. In a few lines: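 LYMP1-003 lymphoblastoid, 2500 cells/well, 5 hr settle then 16 hr cpd at 37 C; MultiTox-Fluor reagent 60 min RT; Ex/Em 485/520 dead-cell signal; norm. DMSO = 0%, 15 uM tetraoctylammonium bromide = 100%; Hill AC50.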
A short description of test [13]: MultiTox-Fluor Cytotoxicity Assay - LYMP1-003 - Live Cells (AID 962).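 Further: potency means the concentration at half of the fitted maximal effect; cells exposed to compound for 16 hours at 37 °C.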 In a few lines:
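qHTS, 1536-well; 2500 cells/well LYMP1-003; 5 hr 37 C settle; cpd 16 hr 37 C; MultiTox-Fluor reagent 60 min RT; live-cell protease fluor. 405/510; Hill-fit AC50; tetraoctylammonium bromide pos. ctrl.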

Test [14] in a line: Cell Viability - LYMP1-003 - Assay at 24 hr (AID 963). Further: potency means the concentration at half of the fitted maximal effect. An outline of the steps: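 Cells seeded at 2500/well, 5 hr at 37 C; compounds added; 24 hr at 37 C; CellTiter-Glo added, 30 min room temperature; luminescence read. Decrease in ATP taken as cytotoxicity, AC50 from Hill modelling.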
The nature of test [15]: Cell Viability - LYMP1-003 - Assay at 40 hr (AID 964). Further: potency means the concentration at half of the fitted maximal effect; nearly all actives have a fitted effect of over 60% in size. In a few lines: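 Cells were seeded at 2500 per well and incubated 5 hr at 37 C. Compounds were added across a concentration series and left 40 hr at 37 C. CellTiter-Glo was added for 30 min at room temperature before luminescence reading.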
A short description of test [16]: Cell Viability - LYMP2-003 (AID 965).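 Further: potency means the concentration at half of the fitted maximal effect; cells exposed to compounds for 24 h before reading; nearly all actives have a fitted effect of over 50% in size.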 In a few lines: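 CellTiter-Glo luminescence quantified ATP loss after 24 h compound treatment of LYMP2-003 lymphoblastoid cells at 37 C. Titration series were fitted with the standard Hill equation to give AC50.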
Test [17] in a line: Cell Viability - LYMP2-004 (AID 966). Further: potency means the concentration at half of the fitted maximal effect; nearly all actives have a fitted effect of over 65% in size. An outline of the steps: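 Cells seeded 2500/well, rested 5 hr at 37 C, dosed across a concentration series, incubated 24 hr at 37 C, then CellTiter-Glo added for 30 min at room temperature and luminescence read. Hill fitting gave AC50.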
A short description of test [18]: Cell Viability - LYMP2-005 (AID 967). Further: potency means the concentration at half of the fitted maximal effect. An outline of the steps:
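LYMP2-005 human lymphoblastoid cells (2500/well) were treated with compounds for 24 h at 37 C. Intracellular ATP was then measured by CellTiter-Glo luminescence after 30 min at room temperature. AC50 values came from Hill-equation fits of qHTS concentration-response data.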

Sequence of Cytochrome P450 3A4 (Homo sapiens) (P08684 whole entry, looked up): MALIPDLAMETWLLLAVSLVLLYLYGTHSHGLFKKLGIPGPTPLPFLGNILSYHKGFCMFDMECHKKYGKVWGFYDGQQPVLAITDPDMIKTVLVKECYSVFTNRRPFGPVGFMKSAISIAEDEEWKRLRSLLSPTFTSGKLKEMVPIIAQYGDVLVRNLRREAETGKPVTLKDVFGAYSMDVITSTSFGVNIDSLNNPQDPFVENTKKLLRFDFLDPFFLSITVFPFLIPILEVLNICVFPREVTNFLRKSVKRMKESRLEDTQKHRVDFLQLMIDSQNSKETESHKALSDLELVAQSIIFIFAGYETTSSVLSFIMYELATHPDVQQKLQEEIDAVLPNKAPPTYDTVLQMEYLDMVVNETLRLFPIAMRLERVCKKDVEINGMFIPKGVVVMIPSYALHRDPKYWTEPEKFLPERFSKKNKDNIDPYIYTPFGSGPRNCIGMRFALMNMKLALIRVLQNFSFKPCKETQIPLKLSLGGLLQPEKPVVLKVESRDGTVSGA

As to `CN(C)c1ccc(N=O)cc1`, the compound was classed as inactive in [1], in test [4] and in test [5]. Further, the caspase-3 activation in test [2] is -1.57%; in [3], 9.09%; in [6], -9.93%. In test [7], the Potency result was “inactive”. In addition, the Potency in test [8] is 0.631 µM (active); in [9] it was 10 µM (active); in test [10] it was 7.94 µM (active); in test [11], 3.16 µM (active); in test [12] it was 3.98 µM (active); in [13], 6.31 µM (active). Also, the Potency in [14] is 7.94 µM (active); in test [15] it was 3.98 µM (active); in test [16], 1.26 µM (active); in test [17], 0.794 µM (active); in [18] it was 0.794 µM (active).
